PubChem BioAssay (NCATS)
Inconclusive results are not listed. Entries that show only a call come without a potency. Activity calls are given as the source filed them. Unless noted, the call rests on the fitted dose curve; in most records, active means well fitted curve in the direction sought with a large enough effect; inconclusive means small, poorly fitted or top-dose-only effect, or another doubt; inactive means no such curve, though single readings can be large; an effect the other way counts as inactive or inconclusive.

Assays:
[1] = target: Thioredoxin reductase 1, cytoplasmic (Rattus norvegicus) (UniProt O89049); experiment: qHTS Assay for Inhibitors of Mammalian Selenoprotein Thioredoxin Reductase 1 (TrxR1) (AID 488773); conditions: Potency: inhibition; further: nearly all actives have a fitted effect of over 40% in size; further: potency means the concentration at half of the fitted maximal effect
Thioredoxin reductase 1, cytoplasmic (Rattus norvegicus), sequence (O89049 whole entry, looked up): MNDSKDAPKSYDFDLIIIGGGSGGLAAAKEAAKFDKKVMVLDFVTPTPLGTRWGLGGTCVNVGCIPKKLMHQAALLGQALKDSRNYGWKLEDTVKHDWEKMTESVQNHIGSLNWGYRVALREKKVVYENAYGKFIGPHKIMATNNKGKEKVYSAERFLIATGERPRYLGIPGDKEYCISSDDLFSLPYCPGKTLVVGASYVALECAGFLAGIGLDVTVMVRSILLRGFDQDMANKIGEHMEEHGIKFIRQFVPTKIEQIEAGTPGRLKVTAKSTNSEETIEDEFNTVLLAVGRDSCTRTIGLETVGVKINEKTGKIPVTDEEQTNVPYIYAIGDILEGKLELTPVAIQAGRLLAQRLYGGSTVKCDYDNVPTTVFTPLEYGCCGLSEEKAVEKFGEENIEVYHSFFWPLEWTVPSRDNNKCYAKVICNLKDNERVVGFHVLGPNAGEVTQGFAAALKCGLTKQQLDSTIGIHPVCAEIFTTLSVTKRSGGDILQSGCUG
Method in brief: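 Inhibition is scored from the loss of NADPH fluorescence between first and last reads of an 8-min kinetic run. Selenite (400 uM) was the substrate, added after 15 min compound preincubation at room temperature.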

[2] = target: Flap endonuclease 1 (Homo sapiens) (UniProt P39748); experiment: qHTS Validation Assay for the Inhibitors of Human Flap endonuclease 1 (FEN1) (AID 488816)
Method in brief: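 Enzyme reagent 10 nM; cpds pinned; 15 min RT preinc.; substrate 50 nM final; reads t=0 and 15 min; no-enzyme buffer wells as neg. control; normalized data, 4-parameter Hill fit.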

[3] = target: M-phase phosphoprotein 8 (Homo sapiens) (UniProt Q99549); experiment: qHTS Validation Assay for Inhibitors for MPP8 Chromodomain Interactions with Methylated Histone Tails (AID 488949);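 further: AlphaScreen signal from MPP8 chromodomain bound to biotinylated H3K9me3 peptide; top concentration of the series differs between compounds; nearly all actives have a fitted effect of over 55% in size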
Method in brief: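 AlphaScreen proximity signal from streptavidin donor and Ni-chelate acceptor beads (10 ug/mL each) reported binding of MPP8 to trimethyl-K9 H3(1-18) peptide, both at 50 nM. The complex formed 30 min before a 30 min compound exposure at room temperature, in PBS pH 7.4.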

[4] = target: Transient receptor potential cation channel subfamily V member 1 (Homo sapiens) (UniProt Q8NER1); experiment: HTS Assay for Compounds that Act as Enhancers of the Vanilloid Receptor 1 (AID 488979)
Method in brief: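 TRPV1 cells loaded with Fluo-8 calcium dye; compound added and Ca2+ signal (ex 480/em 520 nm) followed 3 min, then capsaicin at EC20 added and read 2 more min to detect enhancement.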

[5] = target: Thyrotropin receptor (Homo sapiens) (UniProt P16473); experiment: qHTS Assay for Antagonists of the Thyroid Stimulating Hormone Receptor (AID 488980); further: series mostly up to about 58 µM
Thyrotropin receptor (Homo sapiens), sequence (P16473 whole entry, looked up): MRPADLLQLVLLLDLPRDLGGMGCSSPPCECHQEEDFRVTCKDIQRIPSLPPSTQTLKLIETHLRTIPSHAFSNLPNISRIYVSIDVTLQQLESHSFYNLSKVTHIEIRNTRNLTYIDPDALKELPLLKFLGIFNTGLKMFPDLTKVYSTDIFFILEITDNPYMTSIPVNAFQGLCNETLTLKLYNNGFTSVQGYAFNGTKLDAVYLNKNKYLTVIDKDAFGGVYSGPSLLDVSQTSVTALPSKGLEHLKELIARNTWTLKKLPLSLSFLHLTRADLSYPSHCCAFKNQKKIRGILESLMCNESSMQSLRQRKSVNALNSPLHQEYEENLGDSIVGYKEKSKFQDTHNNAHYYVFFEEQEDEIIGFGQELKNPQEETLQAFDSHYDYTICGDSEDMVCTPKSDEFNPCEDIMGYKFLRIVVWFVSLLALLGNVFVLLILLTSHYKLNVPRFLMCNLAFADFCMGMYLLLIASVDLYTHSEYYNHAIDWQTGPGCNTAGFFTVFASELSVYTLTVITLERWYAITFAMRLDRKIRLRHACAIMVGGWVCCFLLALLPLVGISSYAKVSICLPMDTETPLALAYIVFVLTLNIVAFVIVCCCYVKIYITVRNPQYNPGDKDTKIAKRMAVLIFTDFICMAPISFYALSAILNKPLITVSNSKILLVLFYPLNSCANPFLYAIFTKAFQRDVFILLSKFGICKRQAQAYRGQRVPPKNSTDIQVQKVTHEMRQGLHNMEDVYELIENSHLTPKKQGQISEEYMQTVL
Method in brief: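 Inhibition of cAMP raised by EC80 TSH (4 nM final) was read by HTRF, with lysate cAMP competing against cAMP-d2 for cryptate antibody after 30 min at room temperature. The cells were transfected HEK293 held in phosphodiesterase inhibitor RO 20-1724 at 70 uM.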

[6] = target: D(1A) dopamine receptor (Homo sapiens) (UniProt P21728); experiment: HTS Assay for Allosteric Agonists of the Human D1 Dopamine Receptor: Primary Screen for Agonists (AID 488981)
Method in brief: (§1)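 Tetracycline-induced HEK293 Trex D1 cells with forced coupling to calcium, loaded with no-wash calcium dye; kinetic fluorescence read 180 s after compound addition for agonism, then a further 180 s after an EC20 dopamine challenge for potentiation.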

[7] = target: D(1A) dopamine receptor (Homo sapiens) (UniProt P21728); experiment: HTS Assay for Allosteric Agonists of the Human D1 Dopamine Receptor: Primary Screen for Potentiators (AID 488982)
Method in brief: as §1

[8] = target: D(1A) dopamine receptor (Homo sapiens) (UniProt P21728); experiment: HTS Assay for Allosteric Agonists of the Human D1 Dopamine Receptor: Primary Screen for Antagonists (AID 488983);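 further: calcium flux response to an EC80 dopamine challenge measured with no-wash dye; nearly all actives have a fitted effect of over 65% in size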; further: potency means the concentration at half of the fitted maximal effect
Method in brief: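 Kinetic fluorescence at 1 cycle/sec tracked intracellular calcium in force-coupled, tetracycline-inducible HEK293 T-REx D1 cells. Loss of response to an EC80 dopamine dose, given 180 s after compound, marked antagonists.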

[9] = target: ATPase family AAA domain-containing protein 5 (Homo sapiens) (UniProt Q96QE3); experiment: Validation screen for small molecules that inhibit ELG1-dependent DNA repair in human embryonic kidney (HEK293T) cells expressing luciferase-tagged ELG1 (AID 493107); further: nearly all actives have a fitted effect of over 70% in size; further: potency means the concentration at half of the fitted maximal effect
ATPase family AAA domain-containing protein 5 (Homo sapiens), sequence (Q96QE3 whole entry, looked up, the tested form may be a part): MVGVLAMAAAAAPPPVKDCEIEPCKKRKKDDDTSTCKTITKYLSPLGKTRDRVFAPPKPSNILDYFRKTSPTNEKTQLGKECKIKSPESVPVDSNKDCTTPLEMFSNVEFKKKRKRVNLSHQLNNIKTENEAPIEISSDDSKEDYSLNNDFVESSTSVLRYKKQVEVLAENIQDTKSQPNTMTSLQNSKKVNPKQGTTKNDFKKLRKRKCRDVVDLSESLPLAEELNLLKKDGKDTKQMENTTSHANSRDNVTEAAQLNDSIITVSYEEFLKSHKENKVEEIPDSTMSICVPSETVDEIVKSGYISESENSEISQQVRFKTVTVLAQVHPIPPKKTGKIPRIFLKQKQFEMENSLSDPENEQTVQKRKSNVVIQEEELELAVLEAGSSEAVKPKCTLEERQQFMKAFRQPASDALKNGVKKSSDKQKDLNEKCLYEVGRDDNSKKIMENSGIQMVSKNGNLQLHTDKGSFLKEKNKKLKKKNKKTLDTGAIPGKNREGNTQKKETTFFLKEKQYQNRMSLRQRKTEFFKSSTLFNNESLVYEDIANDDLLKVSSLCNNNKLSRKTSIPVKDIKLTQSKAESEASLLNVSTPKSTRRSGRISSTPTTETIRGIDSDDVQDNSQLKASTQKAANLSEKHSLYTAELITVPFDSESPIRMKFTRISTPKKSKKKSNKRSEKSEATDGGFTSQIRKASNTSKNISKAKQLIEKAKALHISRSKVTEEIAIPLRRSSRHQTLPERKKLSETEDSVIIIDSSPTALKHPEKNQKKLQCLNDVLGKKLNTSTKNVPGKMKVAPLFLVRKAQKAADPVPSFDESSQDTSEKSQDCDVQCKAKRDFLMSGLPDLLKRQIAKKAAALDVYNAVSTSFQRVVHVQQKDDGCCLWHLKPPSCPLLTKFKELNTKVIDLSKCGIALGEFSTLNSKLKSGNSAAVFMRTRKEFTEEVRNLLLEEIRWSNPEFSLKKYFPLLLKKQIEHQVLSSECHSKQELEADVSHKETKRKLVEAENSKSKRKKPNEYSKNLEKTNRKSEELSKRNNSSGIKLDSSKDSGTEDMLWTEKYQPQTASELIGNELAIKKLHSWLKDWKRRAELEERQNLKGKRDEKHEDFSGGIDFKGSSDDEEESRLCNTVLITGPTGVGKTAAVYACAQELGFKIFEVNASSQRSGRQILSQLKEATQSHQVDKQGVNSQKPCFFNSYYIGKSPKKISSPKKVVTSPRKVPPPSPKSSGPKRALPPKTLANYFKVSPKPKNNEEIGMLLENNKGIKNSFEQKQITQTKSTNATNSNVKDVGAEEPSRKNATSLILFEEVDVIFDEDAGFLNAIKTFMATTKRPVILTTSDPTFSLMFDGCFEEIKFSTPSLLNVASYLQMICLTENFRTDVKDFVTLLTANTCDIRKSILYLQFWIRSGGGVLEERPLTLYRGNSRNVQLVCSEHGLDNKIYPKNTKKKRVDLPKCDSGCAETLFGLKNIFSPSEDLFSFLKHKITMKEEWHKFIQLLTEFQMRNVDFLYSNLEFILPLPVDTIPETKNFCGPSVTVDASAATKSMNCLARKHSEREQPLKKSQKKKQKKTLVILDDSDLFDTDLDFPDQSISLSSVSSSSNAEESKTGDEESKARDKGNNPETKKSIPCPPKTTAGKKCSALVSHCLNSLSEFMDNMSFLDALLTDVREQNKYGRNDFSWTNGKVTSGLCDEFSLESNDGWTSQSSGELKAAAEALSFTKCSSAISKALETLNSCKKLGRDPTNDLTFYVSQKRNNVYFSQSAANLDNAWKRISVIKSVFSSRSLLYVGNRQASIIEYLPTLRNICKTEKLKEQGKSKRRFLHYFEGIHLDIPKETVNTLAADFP
Method in brief: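 Cells are dispensed in 1536-well format, then 5-fluorouridine and compound are pinned in. After a 16 hr incubation at 37 °C and 5% CO2, ONE-Glo is added and luciferase measured on a CCD imager.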

[10] = target: Thyrotropin-releasing hormone receptor (Homo sapiens) (UniProt P34981); experiment: qHTS for Small Molecule Agonists and Allosteric Enhancers of Human TRH Receptor: Validation Screen for Agonists (AID 493127;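 active means calcium activation more than 3 SD above the typical response in the agonist read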;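 further: intracellular calcium rise by fluo-8 fluorescence before TRH EC20 addition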); conditions: TRH receptor agonist cell assay; at 2 µM; stronger effect = higher value
Thyrotropin-releasing hormone receptor (Homo sapiens), sequence (P34981 whole entry, looked up): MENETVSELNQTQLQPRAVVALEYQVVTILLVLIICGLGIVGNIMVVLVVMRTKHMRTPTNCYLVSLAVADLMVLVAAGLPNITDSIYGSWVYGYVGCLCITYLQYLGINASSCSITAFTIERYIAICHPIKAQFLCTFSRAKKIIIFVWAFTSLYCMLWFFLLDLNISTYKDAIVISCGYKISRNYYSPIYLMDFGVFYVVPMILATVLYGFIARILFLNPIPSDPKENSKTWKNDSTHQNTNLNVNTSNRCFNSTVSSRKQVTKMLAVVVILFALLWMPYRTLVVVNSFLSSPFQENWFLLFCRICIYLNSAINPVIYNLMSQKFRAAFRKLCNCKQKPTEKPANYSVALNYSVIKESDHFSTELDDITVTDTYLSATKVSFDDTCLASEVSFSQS
Method in brief: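 Compounds are added by online pintool to dye-loaded TRHR cells while fluorescence is recorded every second. A rise in calcium signal during the agonist read marks activation; a later 10 nM TRH addition (EC20) serves the separate enhancer mode.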

[11] = Nrf2 qHTS screen for inhibitors: Validation (AID 493153; active means well fitted inhibition curve with a large enough effect in the main read-out, with a control signal flat, not every such curve was filed as active); conditions: Potency: luciferase luminescence; viability change: measured here: cytotoxicity max response
Method in brief: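 A549 ARE_Fluc, 5% FBS OPTI-MEM; cpd titration, 18-24 h, 37°C/5% CO2. Read 1: CellTiter-Fluor (Ex 405/Em 525), cytotox. Read 2: luciferase lum, Nrf2 activity.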

[12] = qHTS for Inhibitors of Cell Surface uPA Generation: Validation Assay (AID 493164);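 further: RAW 264.7 macrophage cells exposed to compound for 18 h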
Method in brief: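 ATP-Lite luminescence read-out: ATP remains high when uPA activity-dependent LF translocation into the cytoplasm is blocked. RAW 264.7 cells, 18 h compound exposure at 37 C; 7-point titration, 2.45 nM to 38.3 uM final.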

[13] = target: Peptidyl-prolyl cis-trans isomerase NIMA-interacting 1 (Homo sapiens) (UniProt Q13526); experiment: qHTS Validation Assay to Find Inhibitors of Pin1 (AID 504536; active means well fitted inhibition curve with a large enough effect in the polarisation, with a control signal flat, not every such curve was filed as active; the % refers to the polarisation)
Peptidyl-prolyl cis-trans isomerase NIMA-interacting 1 (Homo sapiens), sequence (Q13526 whole entry, looked up): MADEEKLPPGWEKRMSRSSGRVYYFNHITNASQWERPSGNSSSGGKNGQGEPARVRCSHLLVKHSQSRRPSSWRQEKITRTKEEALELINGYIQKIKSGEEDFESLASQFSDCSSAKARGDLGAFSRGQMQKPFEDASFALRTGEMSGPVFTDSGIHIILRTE
Method in brief: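 Fluorescence polarization competition: compounds (titration) displace HiFluor-488-labeled Pin1-1b peptide from Pin1 (0.3 uM final) in pH 7.5 HEPES buffer with DTT, 10 min at room temperature; %Activity normalized to no-enzyme wells, curves fitted.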

[14] = target: Phosphoglycerate kinase, glycosomal (Trypanosoma brucei brucei) (UniProt P07378); experiment: qHTS Validation Assay to Find Inhibitors of Phosphoglycerate Kinase (AID 504547)
Phosphoglycerate kinase, glycosomal (Trypanosoma brucei brucei), sequence (P07378 whole entry, looked up): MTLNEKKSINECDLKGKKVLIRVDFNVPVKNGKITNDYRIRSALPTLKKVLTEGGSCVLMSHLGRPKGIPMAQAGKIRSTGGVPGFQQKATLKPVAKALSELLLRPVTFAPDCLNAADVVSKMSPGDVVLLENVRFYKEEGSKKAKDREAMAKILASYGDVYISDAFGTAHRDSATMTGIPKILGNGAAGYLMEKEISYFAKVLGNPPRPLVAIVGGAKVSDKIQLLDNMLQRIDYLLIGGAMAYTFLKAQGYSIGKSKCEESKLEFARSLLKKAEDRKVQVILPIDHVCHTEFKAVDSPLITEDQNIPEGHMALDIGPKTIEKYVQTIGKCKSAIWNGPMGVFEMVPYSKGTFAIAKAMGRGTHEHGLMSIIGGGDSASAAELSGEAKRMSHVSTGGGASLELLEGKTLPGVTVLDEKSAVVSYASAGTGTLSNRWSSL
Method in brief: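 Compounds are pinned into the substrate/PGK mixture, and GAPDH (100nM final) is added to start the reaction by producing 1,3-BPG. After 60 minutes at room temperature, Kinase-Glo Plus is added and luminescence is measured 10 minutes later.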

[15] = Validation screen for small molecules that induce genotoxicity in human embryonic kidney (HEK293T) cells expressing luciferase-tagged ELG1 (AID 493106)
Method in brief: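 Cells were dispensed at 2,000 per well, then 23 nL compound or DMSO was pinned in. After 16 hr at 37 °C and 5% CO2, ONE-Glo reagent was added. Luciferase activity was measured following 30 min at room temperature.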

[16] = Validation screen for small molecules that induce DNA re-replication in SW480 colon adenocarcinoma cells (AID 504364)
Method in brief: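 Image-based qHTS: compounds were incubated with SW480 cells for 48 hr, nuclei stained with Hoechst, and per-nucleus fluorescence intensity scanned to flag cells with excess DNA content.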

[17] = target: Methanococcus maripaludis chaperonin (MmCpn) (UniProt Q6LX38); experiment: High-Throughput Screening for Modulators of Cytosolic Chaperonin Activity: MmCpn Primary Screen (AID 488978);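 further: 50 nM MmCpn enzyme hydrolysing 30 µM ATP at 37 °C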
Methanococcus maripaludis chaperonin (MmCpn), sequence (Q6LX38 1-543): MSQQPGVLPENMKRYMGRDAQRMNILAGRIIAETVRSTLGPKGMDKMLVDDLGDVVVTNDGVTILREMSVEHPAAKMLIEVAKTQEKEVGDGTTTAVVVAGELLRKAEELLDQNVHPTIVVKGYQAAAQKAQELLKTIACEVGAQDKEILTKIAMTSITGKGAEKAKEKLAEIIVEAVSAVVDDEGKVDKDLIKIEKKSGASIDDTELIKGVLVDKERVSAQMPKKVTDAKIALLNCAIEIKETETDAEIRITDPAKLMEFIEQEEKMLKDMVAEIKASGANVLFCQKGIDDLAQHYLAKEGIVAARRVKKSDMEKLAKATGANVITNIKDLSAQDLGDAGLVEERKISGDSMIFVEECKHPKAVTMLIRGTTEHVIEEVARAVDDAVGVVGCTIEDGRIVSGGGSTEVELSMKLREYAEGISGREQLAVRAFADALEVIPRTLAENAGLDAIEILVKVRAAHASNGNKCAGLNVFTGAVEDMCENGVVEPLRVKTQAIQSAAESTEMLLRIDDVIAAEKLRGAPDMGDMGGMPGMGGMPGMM
Method in brief: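 ATPase activity of 50 nM MmCpn was assayed with 30 uM ATP, 10 minutes at 37C, after a 5 min compound preincubation at room temperature. ADP production was read as HTRF emission at 590 and 665 nm.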

[18] = target: Galactokinase (Homo sapiens) (UniProt P51570); experiment: qHTS Validation Assay for Inhibitors of Human Galactokinase (GALK) (AID 493189)
Galactokinase (Homo sapiens), sequence (P51570 whole entry, looked up): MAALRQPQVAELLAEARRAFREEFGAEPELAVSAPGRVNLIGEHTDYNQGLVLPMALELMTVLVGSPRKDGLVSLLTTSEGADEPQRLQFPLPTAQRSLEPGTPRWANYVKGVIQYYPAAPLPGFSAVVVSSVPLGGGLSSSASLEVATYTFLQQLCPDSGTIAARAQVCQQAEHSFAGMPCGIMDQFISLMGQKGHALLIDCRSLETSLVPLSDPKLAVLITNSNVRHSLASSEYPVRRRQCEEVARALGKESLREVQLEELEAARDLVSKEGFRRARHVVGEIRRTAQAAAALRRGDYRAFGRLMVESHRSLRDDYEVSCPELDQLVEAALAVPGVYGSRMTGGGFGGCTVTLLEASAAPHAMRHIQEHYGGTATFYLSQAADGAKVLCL
Method in brief: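 Inhibition was measured as remaining ATP, detected by luciferase luminescence after a 1 h room-temperature reaction. Final conditions: 5 nM GALK, 100 uM galactose, 35 uM ATP, pH 8.0 HEPES buffer.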

[19] = target: Chromobox protein homolog 1 (Homo sapiens) (UniProt P83916); experiment: qHTS Validation Assay for Inhibitors of HP1-beta Chromodomain Interactions with Methylated Histone Tails (AID 488953);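 further: loss of AlphaScreen luminescence from HP1-beta binding biotinylated H3K9me3 peptide; series mostly up to about 110 µM; nearly all actives have a fitted effect of over 50% in size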
Method in brief: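 Disruption of preformed HP1-beta:H3K9me3 peptide complexes (both 50 nM, PBS pH 7.4 with 0.01% Tween-20) is measured by AlphaScreen after 30 min compound exposure at room temperature, using streptavidin donor and nickel chelate acceptor beads at 10 ug/mL final.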

Row | SMILES | Potency [1] | Potency [2] | Potency [3] | outcome [4] | outcome [5] | Potency [6] | Potency [7] | Potency [8] | Potency [9] | activation [10] | Potency [11] | viability change [11] [%] | outcome [12] | outcome [13] | outcome [14] | Potency [15] | outcome [16] | outcome [17] | outcome [18] | Potency [19]
1 | CCc1c(C)[nH]c2c1C(=O)C(CN1CCOCC1)CC2 (stereo not given) | 29.9 µM (active) | inactive | inactive | inactive | inactive | inactive | inactive | 14.1 µM (active) | inactive | 0.75% (inactive) | inactive | 1.73 | inactive | inactive | inactive | – | – | – | – | –
2 | COCC(=O)O[C@]1(CCN(C)CCCc2nc3ccccc3[nH]2)CCc2cc(F)ccc2[C@@H]1C(C)C | inactive | inactive | inactive | – | inactive | – | inactive | – | 18.3 µM (active) | – | – | – | inactive | inactive | inactive | inactive | inactive | – | – | –
3 | O=C1CC2(CCCC2)CC(=O)N1CCCCN1CCN(c2ncccn2)CC1 | inactive | inactive | inactive | – | inactive | inactive | – | inactive | inactive | 0.688% (inactive) | – | – | inactive | inactive | inactive | inactive | inactive | inactive | inactive | –
4 | Cc1nc2c([nH]1)c(=O)n(C)c(=O)n2Cc1ccco1 | inactive | inactive | inactive | – | – | inactive | – | inactive | – | 0.812% (inactive) | inactive | -1.43 | inactive | inactive | inactive | inactive | – | – | inactive | inactive
5 | CCCNC(C)C(=O)Nc1ccccc1C (stereo not given) | inactive | inactive | inactive | inactive | inactive | inactive | inactive | inactive | inactive | 1.5% (inactive) | inactive | -6.89 | inactive | inactive | inactive | inactive | inactive | inactive | inactive | –
6 | NC(N)=NC(=O)Cc1c(Cl)cccc1Cl | inactive | inactive | inactive | – | inactive | inactive | inactive | – | inactive | – | – | – | inactive | inactive | inactive | – | – | – | – | inactive
7 | CCC(=O)c1ccc2c(c1)N(CCCN(C)C)c1ccccc1S2 | inactive | inactive | inactive | – | – | inactive | – | 0.891 µM (active) | inactive | 1.56% (inactive) | inactive | -14.9 | inactive | inactive | inactive | – | – | inactive | inactive | –
8 | CN(C)CC/C=C1\c2ccccc2COc2ccccc21 | inactive | inactive | inactive | – | inactive | inactive | – | – | inactive | – | inactive | 10.6 | inactive | inactive | inactive | inactive | inactive | – | – | inactive
9 | CC(C(=O)O)c1ccc(CC2CCCC2=O)cc1 (stereo not given) | inactive | inactive | inactive | inactive | inactive | inactive | inactive | inactive | inactive | – | inactive | -13.4 | inactive | inactive | inactive | inactive | inactive | inactive | – | –
